This passage reports inhibition results from PubChem BioAssay AID588726 (The Scripps Research Institute Molecular Screening Center, 2011).

Among all 360,000 compounds or so, about 8,200 (2.3%) were called active. No stated cut-off is given here; in the data, active means inhibition above about 27%; inactive means the rest. The entries come from a sample that favours actives as a whole.

Sequence of Fructose-bisphosphate aldolase (Mycobacterium tuberculosis (strain ATCC 25618 / H37Rv)) (P9WQA3 whole entry, looked up): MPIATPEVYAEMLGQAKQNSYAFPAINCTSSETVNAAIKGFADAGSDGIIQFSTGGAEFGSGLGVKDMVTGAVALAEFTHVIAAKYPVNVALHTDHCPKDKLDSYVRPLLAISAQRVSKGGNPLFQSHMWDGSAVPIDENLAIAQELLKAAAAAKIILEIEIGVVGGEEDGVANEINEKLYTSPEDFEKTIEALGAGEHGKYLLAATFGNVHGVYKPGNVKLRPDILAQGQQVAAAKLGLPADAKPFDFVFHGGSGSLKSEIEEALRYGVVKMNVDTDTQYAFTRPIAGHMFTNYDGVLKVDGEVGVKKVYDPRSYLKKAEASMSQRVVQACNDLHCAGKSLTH

The experiment concerns the target Fructose-bisphosphate aldolase (Mycobacterium tuberculosis (strain ATCC 25618 / H37Rv)) (UniProt P9WQA3). The experiment is described as follows: M. tuberculosis aldolase activity blockers – biochemical, fluorescence, strain H37Rv, primary screen (AID 588726).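 Further: 0% = vehicle and 100% = reference inhibitor.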 The following applies: purified M. tuberculosis FBA, fluorescence read-out, at 1 µM, stronger effect = higher value.
As to `COc1ccc(C(=O)NN2C(=O)C3C(c4ccccc4)C=CC(c4ccccc4)C3C2=O)cc1` (stereo not given), the inhibition was 1.1% (inactive).
Under `O=C(Cn1cnc([N+](=O)[O-])n1)NCCc1ccccc1` stands 0.01% (inactive); under `Cc1c(OC(C)C(=O)N[C@@H](Cc2ccccc2)C(=O)O)ccc2c3c(c(=O)oc12)CCCC3` (stereo not given in full), 57.5% (active).
For `Cc1cccc(N(C)C(=O)c2cc3c(=O)[nH]c4ccc(C)cc4c3s2)c1`, the inhibition is 2.59% (inactive).
To `Cc1ccc(C2Nc3cccc4cccc(c34)N2)cc1` belongs 49.3% (active); to `Cn1c(-c2ccc(C(=O)c3ccccc3)s2)nc2ccccc21`, 1.32% (inactive); to `COc1cc(OC)c(C(=O)OC(C)C(=O)Nc2cc(C(F)(F)F)ccc2Cl)cc1OC` (stereo not given), -1.34% (inactive).
To `CCOC(=O)c1c(-c2ccccc2)oc2ccc(OCC(=O)NN)cc12` belongs 58.4% (active).
To `CN(Cc1ccccc1Cl)C(=O)C1CCC(=O)N(CCc2cccc(F)c2)C1` (stereo not given) belongs -0.04% (inactive); to `CCOCCCNC(=O)c1cn(CC(C)C)c(=O)c2c1c1ccccc1n2C`, 25.3% (inactive).
With `CC(Oc1ccc2c(-c3ccccc3)cc(=O)oc2c1)C(=O)NC(Cc1c[nH]c2ccccc12)C(=O)O` (stereo not given), the inhibition was -3.79% (inactive).
To `Cc1ccc(C)c(NS(=O)(=O)c2cc(Br)cnc2N)c1` belongs 3.42% (inactive).
Under `COc1ccc(-c2cn3ccc(C)cc3n2)cc1` stands 70.2% (active); under `OCC1(CO)CC2(C1)CC(CO)(CO)C2`, 0.01% (inactive).
Regarding `CC(C)N(C(=O)Cn1cc(S(=O)(=O)CC(=O)N2CCOCC2)c2ccccc21)C(C)C`, the inhibition is -1.92% (inactive).
Consider `O=C(O[C@H]1[C@H](Cc2ccccc2)NS(=O)(=O)[C@H]2C[C@@H]3C=C[C@]12O3)c1ccc([N+](=O)[O-])cc1`, for which the inhibition was 1.68% (inactive).
To `CCOC(=O)N1CCC(c2cc(=O)n(-c3ccccc3)[nH]2)CC1` belongs 2.04% (inactive); to `CCOC(=O)Cc1c(C)nc2c(C#N)c(C)nn2c1C`, 46.4% (active).
Regarding `COC(=O)c1cc(N2CCNCC2)nc2ccccc12`, the inhibition is 12.9% (inactive).
Under `CCOc1ccc(OCC)c(-c2c(=O)n(OCc3ccc(Cl)cc3)c3ccccc3[n+]2[O-])c1` stands -1.68% (inactive).
To `CC1(C)Oc2ccc3ccc(=O)oc3c2/C(=C/NCCO)C1=O` belongs 2.48% (inactive).
For `CCOc1ccc(CCNC(=O)COC(=O)C2CCN(c3ccc(C(F)(F)F)cn3)CC2)cc1OCC`, the inhibition was 2.79% (inactive).
To `Nc1c(N(CCO)C(=O)C2CCCCC2)c(=O)[nH]c(=O)n1Cc1ccccc1` belongs 5.19% (inactive); to `Cc1cc(=O)n2nc(N3CCCC3C(=O)NCCCN3CC(C)CC(C)C3)sc2n1` (stereo not given), 3.34% (inactive).
To `COC(=O)c1noc(C)c1-c1ccnn1C(=O)c1ccc(Cl)cc1` belongs 29.4% (active); to `NC(=S)NN=Cc1ccc(OC(=O)COc2cc(Cl)c(Cl)cc2Cl)cn1`, 4.26% (inactive); to `CCn1c(SCC(=O)Nc2nc(C)cs2)nnc1C(C)NC(=O)c1ccccc1` (stereo not given), 0.82% (inactive).
Under `COc1cccc(N2CCN(c3ccc4nnc(CCC(=O)N5CCN(C)CC5)n4n3)CC2)c1` stands 1.71% (inactive); under `O=[N+]([O-])c1cnc2ccc3ccccc3c2c1`, 1.36% (inactive).
In the case of `O=C(CNC(=O)c1ccccc1Br)NCCSc1ccc(Br)cc1`, the inhibition is 2.75% (inactive).
To `O=C1CC(c2cccc(Br)c2)C2=C(CCCC2=O)N1` (stereo not given) belongs 11.8% (inactive).
Under `CCc1ccc(Nc2ncc3c(n2)CC(c2ccco2)CC3=O)cc1` (stereo not given) stands 8.11% (inactive); under `COc1ccc(NC(=O)c2sccc2SCC#N)cc1`, 0.88% (inactive).
As for `CC(C)OCCCNc1ncnc2c1[nH]c1ccc(F)cc12`, the inhibition was 31.8% (active).
To `CC1=NN(C(=O)c2ccc(Br)cc2)C(O)(c2ccccc2)C1` (stereo not given) belongs -1.19% (inactive).
As to `Cc1nc2ccccc2c(C(=O)O)c1-c1ccccn1`, the inhibition was -2.32% (inactive).
To `COc1ccc(C(=O)NCC2CCCN2S(=O)(=O)c2cccs2)cc1OC` (stereo not given) belongs 2.94% (inactive).
Under `Cc1c(CN2CCCCC2)c(O)n(CCO)c(=O)c1C#N` stands 2.47% (inactive).
On to `COc1ccccc1-c1oc2ccccc2c1C#CCCCCO`, for which the inhibition was 30.8% (active).
Under `COC(=O)Cc1c(C)c2ccc(OCC(=O)NCc3ccc4c(c3)OCO4)cc2oc1=O` stands 12% (inactive).
To `COc1ccc(C(C)C)cc1S(=O)(=O)Nc1ncn[nH]1` belongs -1.62% (inactive); to `CC12CCC(C(=O)N(CCC#N)CCC#N)(CC1=O)C2(C)C` (stereo not given), 1.36% (inactive).
Under `Cc1nn(Cc2ccccc2)c(C)c1C(=O)NCCCN1CCCC1=O` stands -1.19% (inactive); under `Nn1c(SCC(=O)NC(=O)NC2CCCC2)nnc1-c1ccccc1F`, 0.25% (inactive).
Take `O=C1OCCN1C(=O)[C@H]1[C@H](c2ccccc2)C(c2ccc(F)cc2)=NN1c1ccccc1`: the inhibition was 11% (inactive).
Under `COc1cccc(CNC(=O)C(=O)NCCC2CCCCN2S(=O)(=O)c2ccc(C)cc2)c1` (stereo not given) stands 1.18% (inactive).
Take `CCNC(=O)CN(c1ccc(C)cc1)S(=O)(=O)c1ccc(SC)cc1`: the inhibition is -1.29% (inactive).
Under `Cc1ccc(C2=Nc3c(ccc4ccccc34)C(c3ccncc3)=NN2)cc1` stands 1.27% (inactive).
To `COC(=O)c1cc2n(n1)CCCNC2=O` belongs 3.15% (inactive); to `Cc1ccc(NC(=O)CSc2nnc(CNC(=O)c3ccccc3F)o2)cc1`, 0.75% (inactive); to `Cc1cc(=O)oc2c(C)c(OCC(=O)NCCN3CCOCC3)ccc12`, 16% (inactive).
Under `CC1(C(=O)NCc2ccco2)Cc2c(-c3ccc4c(c3)OCO4)ccnc2O1` (stereo not given) stands 46.9% (active); under `O=C(Nc1nncs1)c1ccccc1NS(=O)(=O)c1cccs1`, 75% (active).
`COc1ccc(CCNC(=O)CCCCCNC(=O)N2CCn3c2nc2ccccc23)cc1OC`: the inhibition is -0.38% (inactive).
To `Cc1ccc(Br)c(NS(=O)(=O)c2cccc(C(=O)N3CCNC(=O)C3)c2)c1` belongs -3.11% (inactive); to `CCC(=O)Nc1ccc2nc(C)n(Cc3ccccc3Cl)c(=O)c2c1`, -0.06% (inactive); to `COCCn1c(SCC(=O)N2CCCCCC2)nc2c(c1=O)SCC2`, -1.33% (inactive).
Under `CCCCCn1c(=O)[nH]c2cc(C(=O)NCCCN3CCCCC3C)ccc2c1=O` (stereo not given) stands 114% (active); under `CC(=O)N1CCC(C(=O)Nc2nc(-c3ccccc3)ns2)CC1`, -0.01% (inactive).
Under `CCOc1ccc(S(=O)(=O)N2CCCC(C(=O)N3CCC(C(N)=O)CC3)C2)cc1Cl` (stereo not given) stands 2.08% (inactive); under `CCC(C)(C)n1nnnc1CN1CCN(c2nc3ccc(C)cc3cc2C#N)CC1`, 3.89% (inactive).
Turning to `O=C(NNC(=O)c1cc(-c2ccccc2Cl)nc2ccccc12)c1csc(N2CCOCC2)n1`, the inhibition is 1.04% (inactive).
To `CCn1ncc(C2=NOC(C(=O)N3CCN(c4ccccc4)CC3)C2)c1C` (stereo not given) belongs 0.67% (inactive); to `O=C(Nn1c(-c2ccc(Cl)cc2)nc2ccccc2c1=O)c1cccnc1Cl`, 15% (inactive); to `COc1ccc(-c2ccc(C(=O)NCCN3CCOCC3)c3occc23)c(C)c1`, 88.1% (active).
